About 83,000 compounds went through this panel and 20% of them were active in at least one assay; those are over-represented in the sample as a whole.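 The test compound was applied at a single concentration to cells in 96-well plates for 48 hours, and percent growth was recorded.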 Calls of active or inactive are those of the source. Rule for the calls: active = growth percent below 10; inactive = the rest.
Experiments:
Assay in all cases: NCI-60 one-dose screen, 48 h (100 = growth as untreated, 0 = no growth, -100 = all killed)
Details in all cases: 10 µM unless noted
T-47D breast = system: T-47D breast
MDA-MB-435 melanoma = system: MDA-MB-435 melanoma
SW-620 colon = system: SW-620 colon
HCC-2998 colon = system: HCC-2998 colon
KM12 colon = system: KM12 colon
MCF7 breast = system: MCF7 breast
HCT-116 colon = system: HCT-116 colon
BT-549 breast = system: BT-549 breast

Measured: growth

COc1ccc(-c2cc(-c3nnc(SC/C(=N\O)c4ccccc4)n3-c3ccccc3)c3ccccc3n2)cc1
inactive: T-47D breast 106% | MDA-MB-435 melanoma 108% | SW-620 colon 102% | HCC-2998 colon 103% | KM12 colon 98.9%

COc1cccc(-c2nc3sccn3c2-c2ccnc(NCCNC(=O)c3ccccc3)n2)c1
inactive: T-47D breast 61.9% | MDA-MB-435 melanoma 55.2% | SW-620 colon 114% | MCF7 breast 81.7% | HCT-116 colon 81.8% | HCC-2998 colon 114% | KM12 colon 87.8%

O=C(CNc1cccnc1)Nc1ccc(C(=O)/C=C/c2ccc(Cl)cc2)cc1
inactive: T-47D breast 89.9% | MDA-MB-435 melanoma 68.5% | SW-620 colon 74.3% | HCC-2998 colon 86.2% | KM12 colon 69.3%

CNC(=O)NN
inactive: T-47D breast 92.3% | MDA-MB-435 melanoma 102% | SW-620 colon 93.7% | MCF7 breast 98.1% | HCT-116 colon 93.6% | KM12 colon 101%

Cc1cccc[n+]1CCC[n+]1ccccc1C
inactive: T-47D breast 85.6% | MDA-MB-435 melanoma 102% | SW-620 colon 107% | MCF7 breast 96.5% | HCT-116 colon 86.1% | KM12 colon 100%

COc1ccccc1P(c1ccccc1OC)c1ccccc1OC
active: HCC-2998 colon -97.4%
inactive: T-47D breast 87.6% | MDA-MB-435 melanoma 115% | SW-620 colon 103% | HCT-116 colon 94.2% | KM12 colon 86.4%

c1nc(SC2=NCCN2)c2[nH]cnc2n1
inactive: T-47D breast 21.8% | MDA-MB-435 melanoma 24% | SW-620 colon 58.5% | HCT-116 colon 37% | HCC-2998 colon 32.8% | KM12 colon 47.2%

CSc1nc(N)nc2c1ncn2C
inactive: T-47D breast 90.3% | SW-620 colon 101% | MCF7 breast 96.7% | HCT-116 colon 92.1% | HCC-2998 colon 99.8% | KM12 colon 95.6%

COc1ccccc1C(OC(C)=O)OC(C)=O
inactive: T-47D breast 95.3% | MDA-MB-435 melanoma 104% | SW-620 colon 108% | MCF7 breast 90.9% | HCT-116 colon 95.7% | HCC-2998 colon 105% | KM12 colon 105%

CCn1c(SCC(=O)c2ccc(Br)cc2)nnc1-c1cc2c([nH]c3ccccc32)c(-c2cccc(O)c2)n1
inactive: T-47D breast 29.4% | MDA-MB-435 melanoma 31.3% | SW-620 colon 94.1% | MCF7 breast 40.5% | HCT-116 colon 70.1% | HCC-2998 colon 98.4% | KM12 colon 66.5%

CCC1(C(N)=O)CC2C=CC1CC2 (configuration not stated)
active: HCC-2998 colon -100%
inactive: T-47D breast 101% | MDA-MB-435 melanoma 121% | SW-620 colon 108% | MCF7 breast 98% | HCT-116 colon 107% | KM12 colon 117%

COc1ccc2c(c1)nnn1c3ncccc3c(N=O)c21
active: T-47D breast -0.214% | SW-620 colon -80.3% | MCF7 breast -58.7% | HCT-116 colon -86% | KM12 colon 5.81%
inactive: HCC-2998 colon 12.6%

CCN(CC)c1ccc(C2CC(c3cc(OC)c(OC)c(OC)c3)=NN2)cc1 (configuration not stated)
active: MCF7 breast 6.88% | HCT-116 colon 9.61%
inactive: T-47D breast 29.9% | MDA-MB-435 melanoma 21.6% | SW-620 colon 18.4% | HCC-2998 colon 21.2% | KM12 colon 11.1%

N#CC(C#N)=C(C#N)c1c[nH]c2ccccc12
inactive: T-47D breast 60.8% | MDA-MB-435 melanoma 95.6% | SW-620 colon 62.4% | MCF7 breast 74.7% | HCT-116 colon 85.4% | HCC-2998 colon 106% | KM12 colon 102%

COc1ccc2c(c1)O/C(=C/c1ccc(OCC(=O)Nc3ccc(S(N)(=O)=O)cc3)cc1)C2=O
inactive: BT-549 breast 99.6% | MDA-MB-435 melanoma 103% | SW-620 colon 107% | MCF7 breast 104% | HCT-116 colon 95.2% | HCC-2998 colon 105% | KM12 colon 99.5%

Cc1cccc(NCS(=O)(=O)O)c1
inactive: T-47D breast 94.1% | SW-620 colon 101% | MCF7 breast 95.1% | HCT-116 colon 102% | HCC-2998 colon 96.9% | KM12 colon 112%

COc1ccc(OCC(O)CN2CCN(c3ccc(Cl)cc3)CC2)cc1 (configuration not stated)
active: HCC-2998 colon -94.4%
inactive: T-47D breast 78% | SW-620 colon 101% | MCF7 breast 89.2% | HCT-116 colon 91.5% | KM12 colon 98.9%

— PubChem BioAssay (NCI)
